Experimental data published in PubChem BioAssay.
Entries with a potency or affinity are not part of this list. Records with an inconclusive call do not appear. Calls of active or inactive are those of the source.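 How the source made its calls, unless noted: active means fitted dose curve reaches 40% lysis signal rise at or below the highest valid concentration tested for that sample; inconclusive means flat fit between 30% and 70%, or poor curve fit; inactive means signal falls, stays flat within 30%, or no crossing.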

What was measured:
[1] = Cryptococcus neoformans growth inhibition, dose response, Alamar Blue, cherry-picks (AID 686998;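 active means falling signal with fitted half-maximal potency no higher than twice the top valid tested dose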)
[2] = inducers of Cryptococcus neoformans cell lysis, dose response, AK release luminescence, cherry-picks (AID 687000);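 further: luminescent detection of adenylate kinase leaking from lysed yeast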
[3] = HepG2 cell cytotoxicity, dose response, cytotoxicity control, cherry-picks, set 2 (AID 687002;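 active means a dose-response fit showing signal loss, with half-maximal concentration no higher than twice the top tested dose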)
[4] = HeLa cell cytotoxicity, dose response, cytotoxicity control, ATP luminescence, cherry-pick samples (AID 687004;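 active means a fitted half-maximal concentration no higher than twice the top valid tested dose, with signal falling as cells die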)

Measured: outcome

O=C(Cc1cccs1)N1CCN(c2ccccc2)CC1
inactive: all assays above

CCC(C)(C(=O)Nc1ccccc1C)N(C(=O)CNC(C)=O)c1ccc(C)cc1 (stereo unspecified)
inactive: all assays above

COc1ccccc1NC(=O)N[C@@H]1CC[C@H](CCn2cc(-c3ccccc3OC)nn2)O[C@H]1CO
inactive: all assays above

Cc1ccc(C)c(NC(=O)C2CCCN2C(=O)NC2CCCCC2)c1 (stereo unspecified)
inactive: all assays above

CC(C)NC(=O)N(C)C[C@@H]1OCCCC[C@@H](C)Oc2ccc(NC(=O)c3ccccc3)cc2C(=O)N([C@H](C)CO)C[C@@H]1C
inactive: all assays above

COc1ccccc1-c1cnc2c(c1)C(=O)N([C@@H](C)CO)C[C@@H](C)[C@H](CN(C)C(=O)c1cccnc1)O2
inactive: all assays above

O=C(C[C@@H]1CC[C@@H]2[C@H](COC[C@H](O)CN2S(=O)(=O)c2ccc(Oc3ccccc3)cc2)O1)NC1CCC1
inactive: all assays above

CCCNC(=O)N1[C@H](CO)[C@@H](c2ccc(C3=CCCC3)cc2)[C@@H]1CN(C)C(C)=O
inactive: all assays above

COCCNC(=O)C[C@@H]1CC[C@H]2[C@@H](COC[C@H](O)CN2Cc2cccc(-c3ccncc3)c2)O1
inactive: all assays above

O=C(C[C@H]1CC[C@H]2[C@@H](COC[C@@H](O)CN2C(=O)Nc2ccc(Cl)cc2)O1)N1CCCCC1
inactive: all assays above

Cc1cc(C)c(NC(=O)C(C)N2CCCCCC2)c(C)c1 (stereo unspecified)
inactive: all assays above

CCCNC(=O)N1C[C@@H]2[C@H](c3ccccc31)[C@H](CO)N2Cc1ccc(OC)cc1
inactive: all assays above

C[C@@H]1CN([C@@H](C)CO)C(=O)c2cc(NC(=O)C3CCCCC3)ccc2O[C@@H](C)CCCCO[C@@H]1CN(C)C(=O)NC1CCCCC1
inactive: all assays above

C[C@H]1CN([C@@H](C)CO)C(=O)c2cc(Br)cnc2O[C@@H]1CN(C)Cc1ccccn1
inactive: all assays above

O=C1CCC(C(=O)Nc2ccccc2)N1 (stereo unspecified)
inactive: all assays above

COc1ccc(NC(=O)N(C)C[C@H]2OCCCC[C@@H](C)Oc3ccc(NC(=O)c4ccccc4)cc3C(=O)N([C@@H](C)CO)C[C@H]2C)cc1
inactive: all assays above

CNC[C@@H]1Oc2cc(Br)ccc2S(=O)(=O)N([C@H](C)CO)C[C@H]1C
inactive: all assays above

C[C@H](CO)N1C[C@H](C)[C@@H](CN(C)C(=O)Nc2cccc3ccccc23)Oc2c(cccc2N(C)C)C1=O
inactive: all assays above

COc1ccccc1CNC(=O)C[C@@H]1C[C@@H]2c3cc(NC(=O)Nc4ccccc4F)ccc3O[C@@H]2[C@H](CO)O1
inactive: all assays above

C[C@@H]1CN([C@@H](C)CO)C(=O)c2cc(-c3cncnc3)cnc2O[C@H]1CN(C)C(=O)Cc1ccccc1
inactive: all assays above

Cc1ccc(S(=O)(=O)N(C)C[C@@H]2Oc3ccc(NS(=O)(=O)c4ccc(Cl)cc4)cc3CC(=O)N([C@@H](C)CO)C[C@@H]2C)cc1
inactive: all assays above

COCCNC(=O)C[C@@H]1C[C@H]2c3cc(NC(=O)C4CCC4)ccc3O[C@H]2[C@@H](CO)O1
inactive: all assays above

CC=Cc1ccc2n(c1=O)C[C@@H]1[C@@H](CO)[C@H](C(=O)N3CCCCC3)N(Cc3ccccc3)[C@H]21 (mixture of isomers)
inactive: all assays above

Cc1ccc(NC(=O)C2(C)CCN2C(=O)CC2CC2)cc1C (stereo unspecified)
inactive: all assays above

Cc1cc(C(=O)NC(=S)Nc2ccccc2N2CCCC2)ccc1[N+](=O)[O-]
inactive: all assays above

Cc1noc(C)c1NC(=O)Nc1ccc2c(c1)C(=O)N([C@H](C)CO)C[C@@H](C)[C@H](CN(C)C(=O)Nc1ccc(F)cc1)OCCCC[C@@H](C)O2
inactive: all assays above

C[C@@H]1CCCCO[C@@H](CN(C)S(=O)(=O)c2cccs2)[C@H](C)CN([C@@H](C)CO)C(=O)c2cc(NC(=O)CCC(F)(F)F)ccc2O1
inactive: all assays above

O=C(C[C@H]1CC[C@H](NC(=O)Nc2ccc(C(F)(F)F)cc2)[C@H](CO)O1)NCc1cccc(F)c1
inactive: all assays above

C[C@H](CO)N1C[C@H](C)[C@H](CN(C)C(=O)Nc2ccc3c(c2)OCO3)Oc2ncc(-c3ccc(F)cc3)cc2C1=O
inactive: all assays above

C[C@@H]1CCCCO[C@@H](CN(C)Cc2ccncc2)[C@@H](C)CN([C@H](C)CO)C(=O)c2cc(NC(=O)c3ccncc3)ccc2O1
inactive: all assays above

O=C(C[C@H]1CC[C@H]2[C@@H](COC[C@@H](O)CN2C(=O)c2ccc(F)cc2)O1)N1CCOCC1
inactive: all assays above

CO[C@@H]1CN(C)C(=O)c2ccc(NC(=O)C3CC3)cc2OC[C@H](C)N(Cc2ccc(F)cc2)C[C@H]1C
inactive: all assays above

CCS(CC)=NS(=O)(=O)c1ccc(NC(C)=O)cc1
inactive: all assays above

COc1ccc(CN(C)C[C@@H]2Oc3c(NC(=O)Nc4cccc5ccccc45)cccc3C(=O)N([C@@H](C)CO)C[C@@H]2C)cc1
inactive: all assays above

COc1ccccc1NC(=O)N[C@@H]1CC[C@@H](CCn2cc(C3(O)CCCC3)nn2)O[C@H]1CO
inactive: all assays above

COc1ccc(S(=O)(=O)Nc2ccc3c(c2)C(=O)N([C@H](C)CO)C[C@@H](C)[C@@H](CN(C)C(=O)Nc2ccccc2)O3)cc1
inactive: all assays above

O=C(C[C@@H]1CC[C@H]2[C@@H](COC[C@H](O)CN2Cc2ccccc2F)O1)NC1CCC1
inactive: all assays above

O=C(C[C@H]1C=C[C@H](NC(=O)C2CCC2)[C@@H](CO)O1)NC1CCC1
inactive: all assays above

O=C(CSc1ncnc2c1cnn2-c1ccc(Cl)cc1)NCc1ccc2c(c1)OCO2
inactive: all assays above

C[C@H](CO)N1C[C@H](C)[C@H](CN(C)C(=O)Nc2cccc3ccccc23)Oc2ccc(NC(=O)Nc3ccccc3)cc2C1=O
inactive: all assays above

O=S(=O)(NC[C@@H]1[C@@H](c2ccccc2)[C@H](CO)N1CC1CC1)c1ccccc1
inactive: all assays above

Cc1cc(C)c(NC(=O)C2CCCCN2C)c(C)c1 (stereo unspecified)
inactive: all assays above

COc1ccc(NC(=O)N(C)C[C@@H]2OCCCC[C@H](C)Oc3ccc(NC(=O)Nc4ccc5c(c4)OCO5)cc3C(=O)N([C@H](C)CO)C[C@@H]2C)cc1
inactive: all assays above

CCCN(C)C[C@H]1OCCCC[C@@H](C)Oc2ccc(NC(=O)NC(C)C)cc2C(=O)N([C@@H](C)CO)C[C@H]1C
inactive: all assays above

CO[C@@H]1CN(C)C(=O)c2cc(NC(=O)C3CC3)ccc2OC[C@H](C)N(C(=O)c2ccncc2)C[C@H]1C
inactive: all assays above

COc1cc(CNC(C)(C)C)ccc1OCC(=O)NC(C)(C)C
inactive: all assays above

COc1ccc(-c2cnc3c(c2)C(=O)N([C@@H](C)CO)C[C@H](C)[C@@H](CN(C)S(C)(=O)=O)O3)cc1
inactive: all assays above

COc1cccc(S(=O)(=O)N(C)C[C@@H]2Oc3ncc(-c4cccc(F)c4)cc3C(=O)N([C@H](C)CO)C[C@@H]2C)c1
inactive: all assays above

O=C(Cc1cccs1)N1CCN(c2ccc([N+](=O)[O-])cc2)CC1
inactive: all assays above

COCC#Cc1cnc2c(c1)C(=O)N([C@@H](C)CO)C[C@@H](C)[C@@H](CN(C)C(=O)C1CC1)O2
inactive: all assays above

COc1ccc(NC(=O)N(C)C[C@H]2OCc3ccccc3-c3c(n(C)c4ccccc34)C(=O)N([C@H](C)CO)C[C@@H]2C)cc1
inactive: all assays above

C[C@@H]1CCCCO[C@@H](CN(C)S(=O)(=O)c2ccccc2)[C@H](C)CN([C@@H](C)CO)C(=O)c2cc(NC(=O)Nc3ccc(F)cc3)ccc2O1
inactive: all assays above

O=C(c1cccc(F)c1)N1C[C@@H]2[C@H](c3ccccc31)[C@H](CO)N2Cc1cocn1
inactive: all assays above

C[C@@H]1CN([C@H](C)CO)C(=O)c2cc(NS(=O)(=O)c3cn(C)cn3)ccc2O[C@H]1CN(C)C(=O)Nc1cccc2ccccc12
inactive: all assays above
